Source: PubChem (National Center for Advancing Translational Sciences (NCATS))
Rows were chosen to be rich in hits. Some 3.1% of all compounds tested hit in one or more screens of this group.
RGS4 inh = human RGS4 inhibition; P49798; Transcreener GDP fluorescence polarization, RGS4-accelerated GTP hydrolysis; Potency, µM (series often up to 114 µM), actives largely listed as inhibitors; actives 0.039% (n = 390,000); AID 504845; active = well fitted inhibition curve with a large enough effect; inconclusive = small, poorly fitted or top-dose-only effect; inactive = no such curve, though single readings can be large or run the other way; note: nearly all actives have a fitted effect of over 75% in size
Target sequence (P49798 whole entry, looked up): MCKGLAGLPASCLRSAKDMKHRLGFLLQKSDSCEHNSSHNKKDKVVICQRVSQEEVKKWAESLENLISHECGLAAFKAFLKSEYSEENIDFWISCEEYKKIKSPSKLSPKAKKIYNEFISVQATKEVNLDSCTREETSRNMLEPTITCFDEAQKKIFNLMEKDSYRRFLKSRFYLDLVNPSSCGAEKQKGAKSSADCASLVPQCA
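MLSMR compounds (23 nl, pin-transferred) preincubated 10 min at room temperature with a 500nM (2x) first reagent, then RGS4 at 900nM (2x) plus Transcreener GDP mix added; fluorescence polarization (620/688 nm) read before and after 90 min at 30 °C.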
uPA surface inh = blocks generation of uPA at the cell surface | cell surface uPA generation assay, qHTS | Potency, µM (doses to about 38.3 µM), most hits filed as inhibitors | actives 0.31% (n = 330,000); active = well fitted inhibition curve with a large enough effect; inconclusive = small, poorly fitted or top-dose-only effect; inactive = no such curve, though single readings can be large or run the other way; tested in mouse RAW 264.7 cells; note: nearly all actives have a fitted effect of over 55% in size
D3 ag = agonists of human D3 dopamine receptor. P35462. D3R DiscoveRx beta-arrestin cells, luminescence, 90 min. max activation, %. actives 0.58% (n = 410,000). AID 652048; in the data active = max activation above about 30%
Target sequence (P35462 whole entry, looked up): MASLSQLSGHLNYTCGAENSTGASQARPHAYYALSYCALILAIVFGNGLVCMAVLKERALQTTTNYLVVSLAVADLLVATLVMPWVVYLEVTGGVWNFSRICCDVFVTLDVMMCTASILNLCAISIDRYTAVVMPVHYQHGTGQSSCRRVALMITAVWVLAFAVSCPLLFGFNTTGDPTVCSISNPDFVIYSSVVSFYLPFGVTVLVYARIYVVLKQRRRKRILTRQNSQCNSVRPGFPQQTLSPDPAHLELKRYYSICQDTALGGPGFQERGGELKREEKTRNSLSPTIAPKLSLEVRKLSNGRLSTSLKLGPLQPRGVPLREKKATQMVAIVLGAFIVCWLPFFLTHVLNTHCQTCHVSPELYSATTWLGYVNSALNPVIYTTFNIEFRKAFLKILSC
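Agonist-mode cell screen: cells plated at 1500/well and incubated overnight at 37 °C, then exposed to library compounds for 90 min at 37 °C. Detection reagent was added for 30–60 min at room temperature, and luminescence was read.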
D3 antag = blocks the human D3 dopamine receptor | actives 2.5% (n = 360,000) | D3R cells, DiscoveRx beta-arrestin luminescence, antagonist mode; hits give low values | AID 652054 | max response, negative = inhibition, %; in the data active = max response below about -50%; inconclusive = no clear call, values can overlap the other calls
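Cells plated overnight at 1500 cells/well, then exposed to library compounds with dopamine controls for 90 minutes at 37 degrees C. DiscoveRx reagent added for 30–60 minutes at room temperature; luminescence read, quantitative HTS format.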
Each line names hits and unclear results; the compound was inactive in the other large screens; ! = repeats disagree.

COc1ccc(F)cc1S(=O)(=O)Nc1cccc(-c2ccc(N3CCCCCC3)nn2)c1	none (no result: uPA surface inh, D3 antag)
CCOC(=O)c1ccc(N=c2sc(C(=O)OC)cc(=O)n2CCCN2CCOCC2)cc1	uPA surface inh inconclusive
COCc1cc(CN2CCCC2)c(O)c2ncccc12	uPA surface inh inconclusive
COc1ccc(CNC(=O)C(c2ccc(C)o2)N(Cc2cccs2)C(=O)Cc2cccs2)cc1 (configuration not stated)	D3 antag -56.7
COc1ccc(-c2nnn(CC(=O)N3CCOCC3)n2)cc1	D3 antag -59.7
CC1(Cc2cccc(F)c2)C(=O)Nc2ccc(-c3cccnc3)cc21 (configuration not stated)	none (no result: RGS4 inh, uPA surface inh)
O=S(=O)(c1ccccc1)N(Cc1nc(-c2ccccc2)no1)C1CCCCC1	D3 antag -53
CCOC(=O)c1ccc(NC(=O)Cn2c(=O)cc(C)c3c(C)nn(-c4ccc(CC)cc4)c32)cc1	none (no result: uPA surface inh, D3 antag)
CCCCOc1ccc(C(=O)CCN2CCCCC2)cc1	RGS4 inh inconclusive, uPA surface inh inconclusive, D3 antag -56.0
COC(=O)[C@H](Cc1ccccc1)NS(=O)(=O)N[C@@H](Cc1ccccc1)C(=O)OC	none
FC(F)(F)c1ccc(Cl)c(NC(=S)N/N=C/c2ccccc2Cl)c1	uPA surface inh inconclusive, D3 antag -65.9
Cc1cc(Cl)ccc1OCC(=O)Nc1c(Cl)ccc2nsnc12	none (no result: uPA surface inh, D3 antag)
CC1CC(C)CN(C(=O)/C=C/c2ccc([N+](=O)[O-])s2)C1 (configuration not stated)	uPA surface inh 3.5µM
COc1ccc(C(NC(=O)C2CCN(CCOc3ccc(F)cc3)CC2)c2cccs2)cc1 (configuration not stated)	D3 antag -68 (no result: RGS4 inh, uPA surface inh)
CC(NC(=O)CN1C(=O)c2cccnc2Oc2ccc(Cl)cc21)c1ccccc1 (configuration not stated)	none (no result: uPA surface inh, D3 antag)
CC(c1ccco1)N(C(=O)C12CC3CC(CC(C)(C3)C1)C2)c1ccccn1 (configuration not stated)	D3 antag -58
Cc1ccc(NC(=O)C(=O)NCC(c2cccnc2)N2CCN(Cc3ccccc3)CC2)cc1C (configuration not stated)	none (no result: uPA surface inh, D3 antag)
Cc1ccccc1N1C(=O)c2sc3nc4c(c(=O)n3c2C1=O)CCC4	D3 antag -57.2
CCN1C(=O)NC2=C(C(=O)c3ccccc32)C1c1ccccc1F (configuration not stated)	D3 antag -62
COc1ccc(N2CCN(C(=O)CSc3nnc4c5cc(C)ccc5n(C)c4n3)CC2)cc1	D3 ag 43
CSc1ccc(CCNC(=O)c2cc3cc(S(=O)(=O)N4CCCCC4)ccc3n2C)cc1	none (no result: uPA surface inh, D3 antag)
COc1ccc(C(=O)/C=C/Sc2nc3ccccc3o2)cc1	D3 antag -105
CN(C)CCCNC(=O)N1c2ccccc2C=Cc2ccccc21	RGS4 inh inconclusive, D3 antag -52
COc1cc([N+](=O)[O-])cc(/C=N/NC(=O)C(C)Nc2cccc(C)c2)c1O (configuration not stated)	D3 antag -54.8
COc1cc(OC)nc(Nc2nc(C(N)COCc3ccccc3)cs2)n1 (configuration not stated)	D3 antag -74 (no result: RGS4 inh, uPA surface inh)
COc1cc(NC(=O)Cn2cc(S(=O)(=O)N3CCC(C)CC3)c3ccccc3c2=O)cc(OC)c1OC	none (no result: uPA surface inh, D3 antag)
Cc1ccc(CNc2nc3ccccc3n2C)cc1	uPA surface inh 4µM
CCN(Cc1ccccc1)C(=O)c1nc(-c2cccc(F)c2)n2c1CCCCC2	none (no result: uPA surface inh, D3 antag)
O=[N+]([O-])c1cccc(/C=N\N2CCN(Cc3ccccc3Cl)CC2)c1	D3 antag -77.9
O=C(NCCSCc1ccccc1Cl)C1CCN(S(=O)(=O)Cc2ccccc2)CC1	none (no result: uPA surface inh, D3 antag)
O=C(CSc1nc2ccsc2c(=O)n1Cc1ccccc1Cl)NCc1ccc(F)cc1	none (no result: uPA surface inh, D3 antag)
O=C(Nc1ccccc1)c1nnsc1S(=O)c1ccc(Cl)cc1 (configuration not stated)	RGS4 inh inconclusive, D3 antag -59
COc1ccc(N=Nc2cc(C)ccc2O)cc1	uPA surface inh inconclusive
CCOC(=O)C1=C(C)N=c2s/c(=C/c3cccc([N+](=O)[O-])c3O)c(=O)n2C1c1ccc(OC)cc1OC (configuration not stated)	D3 antag -55
OC(Cc1ccccc1Br)c1ncc(-c2cccc(C(F)(F)F)c2)[nH]1 (configuration not stated)	none (no result: RGS4 inh, uPA surface inh)
CCCN1CCN(C(=O)c2ccc3[nH]c(C)c(C)c3c2)CC1	D3 antag -87.2 (no result: RGS4 inh, uPA surface inh)
CCOC(=O)C1CCN(CC(=O)N2CCc3ccccc32)CC1	D3 antag -74
COc1cc(NC(=O)NCCN2CCN(c3ccccc3)CC2)cc(OC)c1OC	none
Cc1ccc(NC(=O)Cn2c(=O)n(CCCCC(=O)NCCc3ccccc3)c(=O)c3ccccc32)c(C)c1	none (no result: uPA surface inh, D3 antag)
CC1CCN(CC(=O)N2c3ccccc3CC2C)CC1 (configuration not stated)	none
CCn1c(SC)nc2c([nH]c3ccccc32)c1=O	none (no result: uPA surface inh, D3 antag)
COc1ccc(Cl)c(Cn2c(NCCN)nc3c2c(=O)n(C)c(=O)n3C)c1	none (no result: uPA surface inh, D3 antag)
O=c1[nH]c(=S)[nH]c2c1C(c1cccc(C(F)(F)F)c1)OC(CCc1ccccc1)C2 (configuration not stated)	D3 antag -71 (no result: RGS4 inh, uPA surface inh)
Cn1nc(C(=O)NCc2ccc(F)cc2)c2c1-c1ccccc1SC2	none (no result: uPA surface inh, D3 antag)
O=C(Nc1ccc(Cl)cc1)c1cc(S(=O)(=O)NC2CCCCCC2)ccc1F	none (no result: uPA surface inh, D3 antag)
COc1ccc2c(c1)C1(Nc3ccccc3-c3nc4ccccc4n31)C(=O)N2 (configuration not stated)	D3 antag -58.8
O=S(=O)(NCCC1=CCCCC1)c1cccc(S(=O)(=O)N2CCOCC2)c1	D3 antag -71.8
Cc1ccc(S(=O)(=O)c2nc(-c3ccccc3)oc2NCCCN2CCOCC2)cc1	D3 antag -76
COc1cc(OC)cc(-n2nnnc2SCC(=O)NC2CCCC2)c1	D3 antag -71
O=C(CCC(=O)OCC(=O)c1ccc(Cl)cc1)Nc1ccc(Oc2ccccc2)cc1	none (no result: uPA surface inh, D3 antag)
CC(CCc1ccc(O)cc1)NCCc1ccc(O)c(O)c1 (configuration not stated)	uPA surface inh 7.94µM, D3 ag 108.0
CC(C)NC(=O)/C(=C\c1cccc([N+](=O)[O-])c1)NC(=O)c1ccccc1	D3 antag -107.1
O=S(=O)(c1ccc(Cl)cc1)N(CCCN1CCOCC1)Cc1cccs1	D3 antag -80
Cc1ccc(C(=O)N2CCN(Cc3ccc4c(c3)OCO4)CC2)o1	D3 antag -62
COc1ccc(-c2nnc(SCC(=O)Oc3cccc(C)c3C)o2)cc1	none (no result: uPA surface inh, D3 antag)
CCC(C)N1CCN(C(=O)c2cccs2)CC1 (configuration not stated)	D3 antag -65
CCN(CC)c1ccc2nc3ccccc3[n+](CC)c2c1	D3 antag -65
CCCOC1(C(F)(F)F)NC(=O)N(c2ccc(Cl)cc2)C1=O (configuration not stated)	none (no result: uPA surface inh, D3 antag)
CCOC(=O)C1=C(C)NC2=C(C(=O)c3ccccc32)C1c1cccc2ccccc12 (configuration not stated)	RGS4 inh inconclusive
CCc1nc2c(OCc3ccc(C(=O)OC)cc3)cccn2c1N(C)C(=O)c1ccc(OC)cc1	none (no result: RGS4 inh, uPA surface inh)
Cc1cccc(OCC(=O)Nc2ccccc2OCc2cc(=O)n3cc(C)ccc3n2)c1	none (no result: uPA surface inh, D3 antag)
COc1ccccc1NC(=O)c1cc2ccc(O)cc2o/c1=N\O	D3 antag -75
CC(=O)c1ccc(OCCCN2CCCCC2)cc1	D3 antag -71.8
